TLR4-MyD88 BLA: inhibitors of human TLR4-MyD88 binding. O00206+Q99836. HeLa CL3-4 TLR4/MyD88 BLA complementation, FRET ratio. inhibition, % at 8.4 µM. hit rate 0.18% among 200,000. AID 861; in the data active means inhibition above about 25%
B2AR ag: human beta-2 adrenergic receptor agonism by FAP | P07550 | Am2.2-beta2AR cells, FAP receptor internalization, flow cytometry | hit rate 0.43% among 340,000 | response, % (concentration not given with the values);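 active means response above a set limit, near 3 SD of response in nonfluorescent compounds, cut at about 42% in these data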
ABHD5-PLIN5 inh: blocks binding of human ABHD5 to perilipin-5. Q00G26+Q8WTS1. Split G. princeps luciferase complementation, luminescence, 4 h. inhibition, % at 4 µM. hit rate 0.78% among 360,000. AID 602281;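 active means inhibition above the mean inhibition across every tested compound plus 3 SD, cut at about 22% in these data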
Granule exo inh: lytic granule exocytosis inhibition; hit rate 0.66% among 360,000; inhibition, % at 10 µM; TALL-104 LAMP-1 surface exposure, flow cytometry; cells stimulated with thapsigargin and PMA;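 active means inhibition above about 55%, limit read from the data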
NOD2-RIPK2 inh: inhibitors of human NOD2-RIPK2 interaction. O43353. CHO BLA complementation NOD2-RIPK2, CCF4 ratio. hit rate 0.38% among 360,000. inhibition, % at 4.98 µM; in the data active means inhibition above about 21%
TLR9-MyD88 inh: blocks human TLR9 binding to MyD88 | CHO BLA complementation TLR9-MyD88, CCF4 FRET ratio | inhibition, % at 4.98 µM | AID 504734 | hit rate 0.21% among 340,000;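 active means inhibition above the mean over all tested compounds plus 3 SD, cut at about 21% in these data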
ABHD5-PLIN5 conf: confirmation of human ABHD5-PLIN5 interaction inhibitors. inhibition, % at 4 µM. AID 651612. hit rate 67% among 2,200. shares compounds with ABHD5-PLIN5 inh. biochemical ABHD5-PLIN5 interaction, luminescence; in the data active means inhibition above about 23%
HNF4 split-luc: counter-screen for ABHD5-PLIN5 inhibitors: HNF4 split-luciferase | AID 651674 | hit rate 77% among 2,200 | shares compounds with ABHD5-PLIN5 inh | HNF4 dimerization, luminescence, biochemical | inhibition, % at 4 µM;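 active means mean inhibition across replicate wells exceeding the computed hit threshold, cut at about 13% in these data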;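 further: light from luciferase halves that rejoin when HNF4 fusion proteins dimerize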
Hits are given with their value; . = inactive; / = not tested or not shown. Rows were chosen to be rich in hits. Some 2% of all compounds tested hit in one or more screens of this group.

SMILES	TLR4-MyD88 BLA	B2AR ag	ABHD5-PLIN5 inh	Granule exo inh	NOD2-RIPK2 inh	TLR9-MyD88 inh	ABHD5-PLIN5 conf	HNF4 split-luc
COc1cccc(NC(=O)C2(C)CCCN(C(C)C)C2)c1 (configuration not stated)	/	/	.	.	.	/	/	/
CN(C)CCCN(C(=O)c1ccc(Br)s1)c1nc2cc3c(cc2s1)OCCO3	/	.	.	.	.	.	/	/
O=C(O)CC(C(=O)O)C(=Cc1ccccc1)c1ccccc1 (configuration not stated)	/	/	.	.	.	.	/	/
CCCCn1c(N2CCCC2)nc2c1c(=O)[nH]c(=O)n2C	/	.	.	.	.	.	/	/
CN(C)CCCNC(=O)/C(=C\c1ccc(-c2ccc(Br)cc2)o1)NC(=O)c1ccccc1	.	.	24	.	.	.	.	.
COc1cc(C=C2CCCC(=Cc3ccc(OCC4CO4)c(OC)c3)C2=O)ccc1OCC1CO1 (configuration not stated)	/	/	24	.	.	.	37	21
CNc1ncnc2c1ncn2[C@H]1CN(CCOC)C[C@@H](CO)O1	/	/	.	.	.	/	/	/
CCSc1nnc(NC(=O)c2nc(S(=O)(=O)Cc3ccc(F)cc3)ncc2Cl)s1	/	.	24	.	.	.	80	49
CCOC(=O)COc1ccc(Br)cc1/C=C/c1[nH]c(=O)[nH]c(=O)c1[N+](=O)[O-]	.	.	65	.	.	.	76	85
O=C(/C=C/c1ccc([N+](=O)[O-])cc1)c1ccccc(=O)c1O	/	.	66	56	.	.	98	91
CC(C)C(=O)N[C@H]1CCC2C3CC=C4C[C@@H](O)CC[C@]4(C)C3CC[C@@]21C (some centres not stated)	/	.	.	.	.	.	/	/
Cc1nn(-c2ccc(Cl)cc2)c(Cl)c1/C=C(\C#N)C(N)=O	.	.	.	.	.	.	/	/
COCCNC(=O)/C(C#N)=C/c1cccc(/C=C(\C#N)C(=O)NCCOC)c1	.	.	48	.	.	.	98	71
COC(=O)[C@@]1(Cc2ccc(F)cc2)[C@H]2c3cc(C(=O)N(C)C)n(CCc4c[nH]c5ccc(O)cc45)c3C[C@H]2CN1C(=O)c1ccccc1	/	/	.	.	.	/	/	/
COc1ccc(-c2cc(C#N)nc(Oc3ccc(Cl)cc3)n2)cc1	.	.	.	.	.	.	/	/
CCOC(=O)Cc1csc(NC(=O)NC2(C(F)(F)F)Oc3ccc(Cl)cc3O2)n1 (configuration not stated)	.	.	25	.	.	.	54	60
O=C(O)c1ccccc1Nc1cc(Cl)c2nonc2c1[N+](=O)[O-]	/	.	29	.	.	.	80	95
O=C(CN1C(=O)C(=O)N(C2CCCC2)C1=O)Nc1ccccc1OC(F)F	/	.	.	.	.	.	/	/
CCN1C(=O)[C@H]2[C@@H](c3ccc(C(F)(F)F)cc3)N[C@]3(CCCN(CC4CCCCC4)C3=O)[C@H]2C1=O	/	/	.	.	.	.	/	/
CC(=O)Nc1cccc(C(=O)/C=C/c2ccc(F)cc2)c1	.	54	68	.	.	.	88	80
CCN(CC)CCN1CNC(=S)NC1	/	/	.	.	.	.	/	/
CC(C)(C)c1ccc(C(=O)CC(Sc2ccc(Cl)cc2)C(=O)O)cc1 (configuration not stated)	.	.	85	.	.	.	54	97
CC(C)(C)c1ccc(C(=O)N2CCC2(C)C(=O)Nc2cnc3ccccc3c2)cc1 (configuration not stated)	/	/	.	.	.	/	/	/
CCNC(=O)C1(C)CCCN(C(=O)c2cc(C)nn2C(C)(C)C)C1 (configuration not stated)	/	/	.	.	.	/	/	/
CCC(=O)Nc1cccc(C(=O)/C=C/c2cc(Br)ccc2OC)c1	.	.	51	.	.	.	92	79
SMILES	TLR4-MyD88 BLA	B2AR ag	ABHD5-PLIN5 inh	Granule exo inh	NOD2-RIPK2 inh	TLR9-MyD88 inh	ABHD5-PLIN5 conf	HNF4 split-luc
Cc1cccc(C)c1-c1ccc(CN2C(CC(C)C)C(=O)N(Cc3cn(CC4CCCCC4)nn3)CCS2(=O)=O)cc1 (configuration not stated)	/	.	.	.	.	.	/	/
O=c1[nH][nH]c2c1[C@H](c1ccc(F)cc1)O[C@H](CCc1ccccc1)C2	/	/	27.1	.	.	/	.	36.4
CSc1nnc(NC(=O)c2nc(S(=O)(=O)Cc3cccc(C)c3)ncc2Cl)s1	/	.	30	.	.	.	86	56
CCOC(=O)Cc1csc(NC(=O)NC2(C(F)(F)F)Oc3ccccc3O2)n1	.	.	26	.	.	.	62	91
CC(=O)CCc1ccc(Oc2nc(-c3cccnc3)nc3ccccc23)cc1	.	.	.	.	.	.	/	/
CC(Sc1ccc(Cl)cc1)C(=O)NNC(=O)c1ccccc1O (configuration not stated)	/	.	.	.	.	.	/	/
O=C1CCN(Cc2ccccc2)CCN1[C@H](CO)c1ccccc1	/	.	.	.	.	.	/	/
COc1ccc(/C=C\C(=O)c2c(O)ccc3c(C)cc(=O)oc23)cc1	.	.	47	.	.	.	61	44
CCOc1cc(C=C(C(=O)OC)C(=O)OC)ccc1OCc1ccc([N+](=O)[O-])cc1	.	.	66	.	.	.	96	90
COc1cc(OC)cc(C2=Cc3ccccc3C(CC(=O)c3ccco3)N2c2ccc(-c3cccnc3)cc2)c1 (configuration not stated)	/	/	.	.	.	/	/	/
O=C(c1cccnc1)N1CCN(Cc2cccc(Br)c2)CC1	.	.	23.8	.	.	.	.	.
CCc1nnc(NC(=O)c2nc(S(=O)(=O)Cc3ccccc3)ncc2Cl)s1	/	.	34	.	.	.	69	48
O=C1CCN(Cc2ccc(O)cc2)CCN1[C@H](CO)c1ccccc1	/	.	47	.	.	.	.	15
COc1ccc(/C=C/C(=O)c2c(O)ccc3c(C)cc(=O)oc23)cc1	.	.	47	.	.	.	65	55
CCOC(=O)COc1ccc(Br)cc1/C=C\c1[nH]c(=O)[nH]c(=O)c1[N+](=O)[O-]	.	.	64	.	.	.	85	94
Cc1cccc(/C=C/C(=O)c2ccc([N+](=O)[O-])o2)c1	/	87	77	.	.	.	104	108
O=C(Nc1ccc(F)c(Cl)c1)c1cc(C2CCCCN2C(=O)c2ccccc2)on1 (configuration not stated)	/	/	.	.	.	/	/	/
CCCCCCCCCc1conc1C(=O)/C=C/c1ccco1	/	/	25.3	.	.	/	26.2	20.9
O=C(/C=C/c1ccccc1Cl)c1ccccc(=O)c1O	.	.	33	.	.	.	59	43
CC[C@@H](C)[C@@H]1CN([C@@H](CN2CCC[C@H]2CN2C(N)=NC[C@@H]2Cc2ccccc2)C(C)C)C(=N)N1CCCC1CCCC1	/	.	28	.	.	.	.	.

Screening results: PubChem, several laboratories
